The campaign covered roughly 53,000 sequences. About 3,700 (7%) were called active. Shown is part of a subset that was picked to be rich in actives. A number with no mark means an inactive call.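 How the source made its calls: active means gene knockdowns whose robust z-score for IL-1 alpha signal is at least 2 or at most -2, so actives lie on both sides; inactive means the rest.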
Assay: Components of the Cytosolic LPS Sensing Pathway: Gene Identification via Genome-wide siRNA Screen;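 further: robust z of the log signal after scaling to non-targeting control siRNA wells of the plate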
Settings: RAW264.7 macrophages, IL-1a HTRF, actives lie on both sides, screened at 100 nM (by protocol), cells primed 5 h with Pam3CSK4 first
Method in brief: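 IL-1a HTRF of supernatants after 24 hour LipidA transfection of Pam3CSK4-primed (5 hours) RAW264.7 cells, 48h post-siRNA transfection (100 nM). Scores: percent of plate negative-control median, then log-based robust z-score.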
Work on GGCCAGAACUGUUCCAAUUTT against Cilp yielded a z-score of 1.15.
For GGAAAACAACAUGAUCGUGTT against Nadk, the z-score was -0.137.
For GGAUACGAAAACGACUGCATT against Pdpr, the z-score was 2.05 (active).
Sequence GGCAAAAUGAUCUGCUUUCTT against Trim69 has a z-score of -0.125.
With GGUGGCCCAGUCUAAAGAATT against R74862 the z-score was 0.872.
For CCACGUAGGUAAGUGUAGGTT against Oard1, the z-score was 0.81.
GCCUAAGAACGAUGACACUTT against Surf2 gave a z-score of 0.179.
CGGUCUGCUCUACAUUGUCTT against Nek4 gave a z-score of 1.39.
Work on GGGAAUUCACACUGUCUGGTT against Tmem176a yielded a z-score of -1.73.
Sequence CCCAUCUCCUUAAAGUCAATT against Ripk3 has a z-score of 1.32.
In the case of GCACGGAAGACUUACGAACTT against Cstf3, the z-score is reported as 0.439.
With CCUUCUAUUCACUUUACCATT against Vmn1r87 the z-score was -0.907.
GGUGAUGUUUUAUGGCAGGTT against Olfr1335 gave a z-score of 0.329.
For CCUCAUGUCUACAAAGUUATT against Gvin1, the z-score was -1.14.
With GGAGCACUUAGAAAUGUCCTT against Olfr342 the z-score was -0.174.
With “GCAGAUCGUGCGGAUCUUGTT against Bcdin3d” the z-score was 2.1 (active).
In the case of GGAGUUUAUGAGGAACUCGTT against Zwint, the z-score is reported as -0.0598.
Sequence GGAGGCAGCCAAAGAAAACTT against Bmp8a has a z-score of 0.462.
In the case of GCCUCGUGAAUAAUUGAAATT against Ddt, the z-score is reported as 0.967.
Sequence GGGAAUAAUCUACAAGCCATT against Ccdc121 has a z-score of 1.92.
For GCUAGAUCCAUCCAUAUAGTT against Misp, the z-score was -1.26.
For GGUUCAGAUGGGAAAAAGGTT against Khdrbs2, the z-score was -2.41 (active).
Work on UGUUCCUAGGUCAGCUACUTT against Olfr1200 yielded a z-score of -1.54.
In the case of GGAUAGACACUAGGAUCCUTT against Pdcd1lg2, the z-score is reported as 0.721.
Sequence GGAGGUUACAUAACAGGUGTT against Itsn2 has a z-score of 1.86.
GGAGGAAGCUCAUCUAUGATT against Rpl7 showed a z-score of 0.964.
In the case of GGAUCAACAUCAGAGUUCUTT against Zfp119b, the z-score is reported as -0.562.
For GGAGAAAGUCAAGAUCAAATT against Gpr4, the z-score was 2.12 (active).
GGACAGGAAGAAAAGAAACTT against Vmn2r-ps11 gave a z-score of -1.19.
In the case of GGAAGUUGUUGGGAACUUCTT against Afmid, the z-score is reported as -0.401.
For GGACAAGUCGAGUUUCAAGTT against Zfp503, the z-score was 1.98.
With CUUGUCAAGUGAUGAAAUGTT against Xlr the z-score was -0.546.
Sequence GGAAUAAUUGGUGUUAAAGTT against Hnrnpk has a z-score of 0.346.
Work on GGAAGUUUUGGGAGUGUGUTT against Map3k20 yielded a z-score of -1.08.
In the case of GGAGGAAAGACGAAUCAACTT against Clcn7, the z-score is reported as 1.44.
In the case of GCUCUGACCAUCCUUAGCUTT against Olfr938, the z-score is reported as -2.62 (active).
For CCAUCGUAUUUAACCACAUTT against Dtymk, the z-score was 0.206.
Work on GCCUCCUGAAUGAUGACAUTT against Klk1b24 yielded a z-score of -0.97.
With GGACCUCACAGAUUAUGGGTT against Ebi3 the z-score was 0.693.
Sequence GGUGAUAUAGCUAUUUUCUTT against Fbxw11 has a z-score of 0.711.
In the case of CGAUGACGAUGCCUAACCATT against Dgkeos, the z-score is reported as -2.34 (active).
With GGUACUUCACAAUGGACAGTT against Zcchc9 the z-score was 0.951.
For GCGGUAUGAGAAGGUUCCATT against Rap2a, the z-score was 3.48 (active).
Sequence GCUAAUAGUCAUUAAACUGTT against Zfp2 has a z-score of 1.76.
GGUCAUGCAGGUUUUGAAUTT against Snd1 gave a z-score of 1.9.
Work on GGUGCUCAAAGAAUGCAUUTT against Prkar1b yielded a z-score of 0.367.
With CGGGAAGAAGUUCAUAAAUTT against Topbp1 the z-score was 0.36.
Sequence GGUUGUGCCAGAGGAGAUUTT against Scrib has a z-score of 0.963.
GGUGAACGAACAUUGGUAUTT against Sorbs3 showed a z-score of -0.614.
CCUGGUGCUAUGGACUAAATT against Tectb showed a z-score of -1.15.
GGUGUGAUGGAGUUCUUAUTT against Ndufs1 gave a z-score of -0.94.
GGCCAUCAUUGUCACCGUGTT against Adra2a showed a z-score of 0.955.
With GGAGUAUUACGUCUGAUAUTT against Nrxn1 the z-score was 2.39 (active).
For GCGGGAACCAUUUUUGUGATT against Cdh11, the z-score was -1.18.
For CCUGGUCACUCCAAACCCATT against Zfp950, the z-score was -2.11 (active).
For “GGAAGAAAACACCAUUUUUTT against Irf6”, the z-score was 3.12 (active).
GGACCGUAUCCCAAAAGAUTT against Klf1 showed a z-score of -0.968.
With GGAGCAGAACAUUAUCUUCTT against Tnn the z-score was 0.603.
Sequence GGCUUCUGUUUUUAUUUGUTT against Zbtb7c has a z-score of 1.07.
For GGUCUUCAGACCAGAAACATT against Hsd3b2, the z-score was -3.19 (active).
GGAUGAAAUUGUGUUAUCUTT against Snrk showed a z-score of -0.371.
With GCCUUCCUGAAUUUAAAGATT against Myo5b the z-score was 1.33.
In the case of GGAAAUCUACAUCAUGGCUTT against Ift140, the z-score is reported as -2 (active).
Work on GCAUAUUACACAGCACUAGTT against Itgbl1 yielded a z-score of -0.802.
Work on GCAGAGUGCUCGUAGAGUGTT against Heatr5a yielded a z-score of 0.96.
With CCUUAAGCAGAGUUCAAAGTT against Timm22 the z-score was 0.197.
In the case of CGUGCAUGUGUAAGUCAGGTT against Hpvc2, the z-score is reported as 0.68.
With CGUGGAAAUGUCUUAAAUCTT against Folh1 the z-score was 0.412.
GGCUGAUGGAAAUCCUUAATT against Ctif gave a z-score of 0.0158.
For GCGAUGGUAUGUUGAAGGATT against 4930432E11Rik, the z-score was 0.639.
Work on GGGCACAUACUCAGAUGAATT against Ngfr yielded a z-score of -0.62.
GGAGCUGGAAGAGUGGUAUTT against Clta gave a z-score of -0.535.
Sequence GGCUGAAAAGAAAAACAGATT against Rgs5 has a z-score of -0.378.
In the case of GCUGUGUAGCAUUUUAACATT against Ank2, the z-score is reported as -0.0376.
For GCGAGCUUUAACCUUUCCATT against Olfr1028, the z-score was -2.49 (active).
In the case of GGAAACAUUAGAAUCUUGUTT against Lin52, the z-score is reported as -2.23 (active).
GGGCGUGAAUUCAGAGAUUTT against Pcdhgb5 showed a z-score of -0.00376.
GGAAAUCCAGAAGCGUGUGTT against Gtpbp3 showed a z-score of -0.436.
GGUCAUUGAAAACUGUGCGTT against Sardh showed a z-score of -1.04.
Sequence GGACCAAAAUCUAGAAUACTT against Zfp629 has a z-score of -0.898.
With CCUAAAGGUUCCCAACAGUTT against Serpinb3d the z-score was -0.517.
For GGCCUGCUUUGUUCUGAAUTT against Olfr846, the z-score was -2.53 (active).
GGUCCAGAUAGACAUCCUGTT against Ralb showed a z-score of 0.169.
With GCAACGACUCUAAUGACUUTT against Slc38a1 the z-score was -0.515.
With GGCUCAGUGAGUUUCAGAATT against Snx25 the z-score was 3.66 (active).
For GGAAGGUUUGUUGUUUUGUTT against Apon, the z-score was -1.58.
In the case of GGACUGGUGGACAUAUGAATT against Os9, the z-score is reported as 2.81 (active).
Sequence GCACUAAGUCCCAUGUGUCTT against Trim11 has a z-score of -1.01.
Sequence GGAAUGCUACAACUCAAAATT against Ptk2 has a z-score of -0.861.
Work on GGUGCUACCUCUAGAUAUUTT against Utp3 yielded a z-score of 1.96.
Work on CCAACAAUGUUUAAAGGAUTT against Olfr476 yielded a z-score of -0.32.
In the case of GCACUUUAAAAGAAUCACUTT against Slc2a12, the z-score is reported as 2.11 (active).
In the case of CCUGUAGGUGGAAUAAACATT against Awat2, the z-score is reported as -2.28 (active).
With GCGUGCUGUGUAAGAGUGUTT against Gja4 the z-score was -2.5 (active).
For GCGGUUCGCUGUUUGUUUCTT against Zbtb11os1, the z-score was 2.54 (active).
GGAGAACAAGGCAAAAGAATT against Mindy4 gave a z-score of -0.945.
For CGAUGAUAAAACGAACAAGTT against Plppr5, the z-score was 2.78 (active).
Work on CCUCUUGAGGUCUCGUCAATT against Fam221b yielded a z-score of -0.0968.
With GGAUUUGCCUUAAAAAAUCTT against Dock4 the z-score was -0.0352.
In the case of AUCUGUUCCGGAGGAAUUUTT against 1700029I15Rik, the z-score is reported as 3.85 (active).
With “GGAACACUCUGAAUUCAUUTT against Cxcl15” the z-score was 0.0905.
Sequence GGAAGACAAAGAUUCUAGUTT against Abcc1 has a z-score of -1.06.
Sequence GGGAACUGUUCCAUCUUGCTT against Olfr606 has a z-score of 0.979.
GGUCUAGAGUUACCAUUCATT against Aqp9 showed a z-score of -0.954.
GGGAAAGUUAAUAUCAAGATT against Ephb4 gave a z-score of 0.185.
With CCUCGUAUUUAUACUCAGUTT against Gpr18 the z-score was 0.3.
GGGUGGUGGCAUUAAACUUTT against Stk36 gave a z-score of 1.75.
Work on GCAUGUGACUCCAUAUAAATT against Cldn15 yielded a z-score of -0.117.

Source: PubChem BioAssay AID1508600 (Functional Genomics Laboratory (NCATS/FGL), 2020)
